Compounds without any hit were thinned out: in the full panel of roughly 83,000, 20% have a hit.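 Step 1: grow cells in 96-well plates. Step 2: add test compound at a single concentration. Step 3: incubate 48 h. Step 4: record percent growth.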 Unmarked numbers belong to inactive results. Active and inactive are the calls of the source. Rule for the calls: active = growth percent below 10; inactive = the rest.
What follows are compounds tested on HL-60(TB) leukemia (assay: NCI-60 one-dose screen, 48 h (100 = growth as untreated, 0 = no growth, -100 = all killed)). Conditions: 10 µM unless noted.

Compound | growth
CCN(CC)CCOc1ccc2ccc(=O)oc2c1 | 3.42% (active)
COC(=O)c1c(C)nc(Nc2nc3ccccc3s2)nc1-c1ccc(Cl)cc1Cl | 96.3%
[2H]C([2H])([2H])Oc1ccc(/C=C/C(=O)/C=C(O)/C=C/c2ccc(OC([2H])([2H])[2H])c(OC([2H])([2H])[2H])c2)cc1OC([2H])([2H])[2H] | 54.5%
O=C(/C=C/c1ccco1)Nc1ncc(Cc2cc(Cl)ccc2Cl)s1 | -50% (active)
COc1ccc(OC)c(/C=C/c2nc(=S)n(-c3ccc(Cl)cc3)[nH]2)c1 | 4.33% (active)
Nc1nc(N)c2c(n1)NC(c1cccc(Nc3ccnc4cc(C(F)(F)F)ccc34)c1)CC(c1ccc(Br)cc1)=N2 (stereo not given) | 43.1%
CN1COc2ccc3ccccc3c2C1 | 93.2%
Clc1ccc2c(c1)C(Br)c1cc(Cl)cc(Cl)c1-2 (stereo not given) | 81.3%
COc1ccc(/C=N/NC(N)=S)cc1 | 88.9%
CCCCCCCCCCCCCCCCCCOc1cccc(CC(=O)OCC[N+](CC)(CC)CC)c1 | 9.38% (active)
CC1(C)C2=C(C(=O)N1Cc1ccccc1)C(c1ccco1)N(C(=O)C1CCC1)CCN2 (stereo not given) | 99.1%
CC(C)c1nc(N(C)S(C)(=O)=O)nc(-c2ccc(F)cc2)c1/C=C/[C@@H](O)C[C@@H](O)CC(=O)O | 114%
Cc1cc2cc3cc(C)c(N(C)C)cc3nc2cc1N(C)C | 47.5%
Oc1ccc(CCCCCCc2ccc(O)cc2)cc1 | 100%
CN(C)C(=O)c1cc2cnc(Nc3ccc(-c4csc5c(=O)cc(N6CCNCC6)oc45)cc3)nc2n1C1CCCC1 | -21% (active)

From PubChem BioAssay (NCI)
